# The campaign covered roughly 320,000 compounds. About 2,100 (0.66%) were called active. Roughly 53% stayed inconclusive and do not appear here. Calls come from the whole dose curve; as a rule, active = well fitted inhibition curve with a large enough effect in the signal ratio, with a control signal flat (not every such curve was filed as active); inconclusive = small, poorly fitted or top-dose-only effect, or effect the other way, or a change in a side signal; inactive = flat fitted curve, though single readings scatter; the % refers to the signal ratio. The sample as a whole holds a higher share of actives than the screen did.
# Test: qHTS Assay for Lipid Storage Modulators in Drosophila S3 Cells;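 for cell number change: cells counted by Cell Tracker Red CMTPX staining in the red channel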; for lipid storage change, negative = inhibition: % is set by controls: 0 for no effect and ±100 for the full control effect
# Conditions: BODIPY lipid droplet fluorescence, 18-24 h, cells fed with added oleic acid; cell number change: measured here: cell count max response; series mostly up to 46.1 µM; lipid storage change, negative = inhibition: at the top concentration
# Procedure, shortened: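 Laser-scanning cytometry quantifies lipid droplet accumulation (500–530 nm total intensity; droplet/cell object ratio) in oleic acid-fed (400 uM added) Drosophila S3 cells treated with a concentration series. 20 uM Triacsin C defined 100% inhibition.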
# Potency is the fitted concentration of half-maximal effect.
Compound,"lipid storage change, negative = inhibition",cell number change [%],Potency,outcome
CCN(CC(=O)Nc1ccccc1OC)C(=O)C1CCC1,,0.934,,inactive
CSc1ccc(S(=O)(=O)NC2CC2)cc1,15.4% (inactive),1.23,,
Cc1cc(Br)c2nc3c(c(C(=O)O)c2c1)CCCCC3,-4.98% (inactive),-0.276,,
Cc1ccc(OCC(=O)OCC(=O)Nc2sccc2C(N)=O)cc1C,4.32% (inactive),-3.96,,
Cc1cccc(C)c1NC(=O)CNC(=O)C1CCCN(C(=O)c2ccc(Cl)cc2)C1 (configuration not stated),10.7% (inactive),1.48,,
COc1ccc2c(c1)c1nnc(SCC(=O)NC3CC3)nc1n2C,,-8.55,1.46 µM (active),
CS(=O)(=O)NN1C(=O)c2ccccc2NC1c1c[nH]c2ccccc12 (configuration not stated),-2.09% (inactive),15.5,,
Cc1cccc(C(=O)Nc2ccc(O)cc2)c1,-0.178% (inactive),4.55,,
O=C1c2cccc3cccc(c23)C(=O)N1CC1CCN(S(=O)(=O)c2ccc(F)cc2)CC1,0.656% (inactive),1.3,,
O=S(=O)(Nc1ccc(OC(F)F)cc1)c1ccc(-c2ccon2)s1,11.5% (inactive),-0.692,,
O=C(CSc1nnc(Cn2c(=O)sc3ccccc32)n1-c1ccccc1)N1CCCC1,4.03% (inactive),-5.75,,
CC(C)[C@H](NS(=O)(=O)c1ccccc1)C(=O)OCn1nnc2ccccc2c1=O,-13.3% (inactive),,,
CCn1cc(S(=O)(=O)NC(C)c2cc(OC)ccc2OC)cn1 (configuration not stated),-0.989% (inactive),5.77,,
O=C(O)c1cccc2c1C(=O)N(c1ccccc1)C2,7.94% (inactive),-2.23,,
CC(C)CCNC(=O)CN(C(=O)CCC(=O)Nc1nccs1)C1CCCCC1,,-4.17,1.3 µM (active),
Cc1cc(=O)oc2cc(OC(C)C(=O)Nc3ccc(N4CCOCC4)cc3)ccc12 (configuration not stated),20.2% (inactive),,,
CCOc1ccccc1NS(=O)(=O)c1ccc(OC)c(OC)c1,,-6.31,,inactive
Cc1ccc(Nc2cc(C)nc3ncnn23)c(Cl)c1,13.2% (inactive),1.99,,
Cc1cc(C)cc(NC(=O)CCCN2C(=O)C(c3ccccc3)Oc3cccnc32)c1 (configuration not stated),,,-12%,
Cc1ccc(C(=O)N[C@H](C(=O)OCc2nnc(-c3ccccc3)o2)C(C)C)cc1,-7.03% (inactive),-21.1,,

Compound,"lipid storage change, negative = inhibition",cell number change [%],Potency,outcome
Cc1ccc2c(CN3CC(C)CC(C)C3)cc(=O)oc2c1 (configuration not stated),,4.5,1.16 µM (active),
O=S(=O)(c1ccccc1)N1CCN(c2cccc(Cl)c2)CC1,,-13.5,,inactive
O=C(COc1ccccc1)Nc1ccc(N2CCN(C(=O)c3ccco3)CC2)cc1,,11.5,,inactive
Cc1cc(=O)oc(C)c1C(=O)Nc1ccc(Cl)cn1,-4.54% (inactive),1.04,,
CCc1ccc(NC(=O)c2nc(S(=O)(=O)Cc3ccccc3)ncc2Cl)cc1,,-18.2,1.16 µM (active),
CCCCCOC(=O)CCN1C(=O)/C(=C2\SC(=S)N(CCC(=O)OCCCCC)C2=O)SC1=S,13.2% (inactive),-3.31,,
CCCCN(C(=O)c1ccccc1OCc1ccc(F)cc1)c1c(N)n(CCC)c(=O)[nH]c1=O,9.4% (inactive),-14.3,,
CCCCC(CC)C(=O)Oc1ccc(O)c(C(C)(C)C)c1 (configuration not stated),,-29.2,25.9 µM (active),
COc1ccccc1CN(C)C(=O)C(c1ccccc1)c1ccccc1,,14.8,20.6 µM (active),
CC(C)(C)OC(=O)N[C@@H](CCCCNC(=O)OCc1ccccc1)c1nnc([C@H](CCCCNC(=O)OCc2ccccc2)NC(=O)OC(C)(C)C)o1,-36.4% (inactive),-3.75,,
CCOC(=O)c1sc2nc3n(c(=O)c2c1C)CCC3,18.2% (inactive),7.44,,
CCOc1ccc(C(=O)COC(=O)c2nn(CC)c(=O)c3ccccc23)cc1,-1.33% (inactive),18.9,,
COc1ccc(NS(=O)(=O)c2cccc(C(=O)NCC(c3ccco3)N3CCCC3)c2)cc1 (configuration not stated),16.7% (inactive),21.4,,
CC(C)N1C/C(=C/c2cccnc2)C(=O)/C(=C/c2cccnc2)C1,,-15.1,23.1 µM (active),
CCOc1ccccc1/C=N/NC(=O)c1nnn(-c2nonc2N)c1CN1CCCC1,,16,20.6 µM (active),
COc1ccc(N2CCN(C(=O)COC(=O)c3ccco3)CC2)cc1,-1.86% (inactive),6.24,,
O=C(Nc1ccc(N2CCOCC2)cc1)C1CC(=O)N(c2ccc(F)cc2)C1 (configuration not stated),-18.1% (inactive),18.8,,
COC(=O)c1sccc1N/N=C/c1cccc(Oc2ccccc2)c1,10.2% (inactive),-12.1,,
CCn1c(CSc2nc3ccccc3s2)nnc1SCC(=O)NCC(=O)OC,,-13.2,25.9 µM (active),
O=C(NCCCc1ccccc1)C1CC(=O)N(c2ccc3c(c2)OCCO3)C1 (configuration not stated),9.93% (inactive),12.6,,

Compound,"lipid storage change, negative = inhibition",cell number change [%],Potency,outcome
CCCCN1C(=S)NC[C@@H]1Cc1cccc2ccccc12,15.5% (inactive),2.45,,
COc1ccc(-c2nc(=S)[nH][nH]2)cc1,2.02% (inactive),-14.6,,
COc1cccc(C(=O)Nc2nnc(-c3ccccc3)s2)c1,-1.19% (inactive),0.556,,
CN(C)Cc1c(C(=O)N/N=C/c2ccccc2OCc2c(F)cccc2Cl)nnn1-c1nonc1N,,0.435,4.11 µM (active),
O=C(NCCN1CCOCC1)c1cc2c(=O)n3ccccc3nc2n1Cc1ccccc1,21.5% (inactive),13.8,,
O=C(O)Cc1sc(Nc2cccc3ccccc23)nc1-c1ccccc1,,25.4,0.092 µM (active),
COc1ccc(CC(=O)NNC(=O)COc2ccc(Br)cc2C)cc1OC,14.4% (inactive),1.07,,
NC(=O)CN1C(=O)C(O)(CC(=O)/C=C\c2ccc3c(c2)OCO3)c2ccccc21 (configuration not stated),3.04% (inactive),-3.53,,
O=C(CSc1nnc([C@@H]2CCCN2)o1)c1ccc(Cl)cc1,14.1% (inactive),3.48,,
CCOC(=O)c1n[nH]c(=O)c2ccccc12,6.78% (inactive),-14.5,,
Cn1c(/C=C/c2ccc(Br)cc2)c([N+](=O)[O-])c(=O)n(C)c1=O,,-1.8,2.91 µM (active),
O=C(NCc1n[nH]c(=S)n1-c1ccccc1)c1ccc(S(=O)(=O)N2CCCCC2)cc1,,,,inactive
COCC(=O)Nc1nc(-c2ccc(-c3ccccc3)cc2)cs1,4.79% (inactive),7.77,,
COc1ccc(-c2cc3cc(C(=O)O)ccn3c2C(=O)c2ccccc2)cc1,-4.15% (inactive),2.31,,
CC(=O)N1CCc2c(sc(NC(=O)Cc3ccc(F)cc3)c2C#N)C1,3.42% (inactive),7.34,,
COc1ccc2c(c1)C(=O)N(c1ccccc1)C(=O)C2,,-11.7,23.1 µM (active),
C=CCn1cccc(C(=O)Nc2ccc(C)cc2)c1=O,15.4% (inactive),10.2,,
O=C(COC(=O)CCN=C1NS(=O)(=O)c2ccccc21)NNC(=O)c1ccccc1,-1.99% [at 0.0737 µM] (inactive),-17.2,,

# From PubChem BioAssay AID2685 (National Center for Advancing Translational Sciences (NCATS), 2010)
